Results as given in the supplement of paper PMC10849652.
Targets with a hit are over-represented here; the source holds about 8,800 in all. About 0.5% of all pairs of compound and target were hits. A number with no mark means an inactive call.

Legend:
Assay in all cases: log2 fold change, soluble protein after heating vs DMSO (PISA); higher = thermal stabilisation; K562 lysate, 10 uM; active = over 0.2 and 3.5 SD of the protein, either way, in both replicates (recomputed)
alvocidib = compound: CN1CC[C@H](c2c(O)cc(O)c3c(=O)cc(-c4ccccc4Cl)oc23)[C@H](O)C1 [alvocidib]
In short: (§1)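 Soluble protein was defined as the supernatant remaining after 21,000xg for 90 min, following pooling of heated aliquots and adjustment to 0.5% NP-40 at 4°C. Before that, crude K562 extract at 1 mg/mL protein in PBS pH 7.4 with 1 mM MgCl2 was treated with 10 μM compound for 30 min and heated for 3 min across 48°C-58°C. Quantification used TMTpro 16plex LC-MS/MS with channel sums equalised, and values are log-two fold changes in thermal stability relative to solvent controls from duplicates.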

Tubastatin A = compound: CN1CCc2c(c3ccccc3n2Cc2ccc(C(=O)NO)cc2)C1 [Tubastatin A]
In short: as §1

[1] = compound: CNC(=O)C1=CC=CC=C1NC2=NC(=NC=C2Cl)NC3=C(C=C(C=C3)N4CCOCC4)OC
In short: as §1

defactinib = compound: CNC(=O)c1ccc(Nc2ncc(C(F)(F)F)c(NCc3nccnc3N(C)S(C)(=O)=O)n2)cc1 [defactinib]
In short: as §1

[2] = compound: CNc1nc(-c2ccc3c(N)n[nH]c3c2)cc(N2C[C@@H](C(=O)NC3CCCCC3)CC[C@H]2C)n1
In short: as §1

encorafenib = compound: COC(=O)N[C@@H](C)CNc1nccc(-c2cn(C(C)C)nc2-c2cc(Cl)cc(NS(C)(=O)=O)c2F)n1 [encorafenib]
In short: as §1

[3] = compound: COC(=O)[C@H](CCSC)NC(=O)C1=C(C=C(C=C1)NC[C@H](CS)N)C2=CC=CC=C2
In short: as §1

alisertib = compound: COc1cc(Nc2ncc3c(n2)-c2ccc(Cl)cc2C(c2c(F)cccc2OC)=NC3)ccc1C(=O)O [alisertib]
In short: as §1

[4] = compound: COc1cc2nc(-c3cc(F)ccc3O)nc(N[C@@H]3CNC[C@H]3C(C)(C)O)c2cc1OC
In short: as §1

gefitinib = compound: COc1cc2ncnc(Nc3ccc(F)c(Cl)c3)c2cc1OCCCN1CCOCC1 [gefitinib]
In short: as §1

lapatinib = compound: CS(=O)(=O)CCNCc1ccc(-c2ccc3ncnc(Nc4ccc(OCc5cccc(F)c5)c(Cl)c4)c3c2)o1 [lapatinib]
In short: as §1

pictilisib = compound: CS(=O)(=O)N1CCN(Cc2cc3nc(-c4cccc5[nH]ncc45)nc(N4CCOCC4)c3s2)CC1 [pictilisib]
In short: as §1

crizotinib = compound: C[C@@H](Oc1cc(-c2cnn(C3CCNCC3)c2)cnc1N)c1c(Cl)ccc(F)c1Cl [crizotinib]
In short: as §1

[5] = compound: C[C@H](C1=CC=C(C=C1)C(=O)NC2=C3C=CNC3=NC=C2)N
In short: as §1

duvelisib = compound: C[C@H](Nc1ncnc2nc[nH]c12)c1cc2cccc(Cl)c2c(=O)n1-c1ccccc1 [duvelisib]
In short: as §1

gandotinib = compound: Cc1cc(Nc2cc(CN3CCOCC3)c3nc(C)c(Cc4ccc(Cl)cc4F)n3n2)n[nH]1 [gandotinib]
In short: as §1

tozasertib = compound: Cc1cc(Nc2cc(N3CCN(C)CC3)nc(Sc3ccc(NC(=O)C4CC4)cc3)n2)n[nH]1 [tozasertib]
In short: as §1

doramapimod = compound: Cc1ccc(-n2nc(C(C)(C)C)cc2NC(=O)Nc2ccc(OCCN3CCOCC3)c3ccccc23)cc1 [doramapimod]
In short: as §1

bafetinib = compound: Cc1ccc(NC(=O)c2ccc(CN3CC[C@H](N(C)C)C3)c(C(F)(F)F)c2)cc1Nc1nccc(-c2cncnc2)n1 [bafetinib]
In short: as §1

[6] = compound: Cc1cccc(CC(=O)N2CCc3c2ccc(-c2cn(C)c4ncnc(N)c24)c3F)n1
In short: as §1

Sequence of UniProt O95202 (O95202 whole entry, looked up): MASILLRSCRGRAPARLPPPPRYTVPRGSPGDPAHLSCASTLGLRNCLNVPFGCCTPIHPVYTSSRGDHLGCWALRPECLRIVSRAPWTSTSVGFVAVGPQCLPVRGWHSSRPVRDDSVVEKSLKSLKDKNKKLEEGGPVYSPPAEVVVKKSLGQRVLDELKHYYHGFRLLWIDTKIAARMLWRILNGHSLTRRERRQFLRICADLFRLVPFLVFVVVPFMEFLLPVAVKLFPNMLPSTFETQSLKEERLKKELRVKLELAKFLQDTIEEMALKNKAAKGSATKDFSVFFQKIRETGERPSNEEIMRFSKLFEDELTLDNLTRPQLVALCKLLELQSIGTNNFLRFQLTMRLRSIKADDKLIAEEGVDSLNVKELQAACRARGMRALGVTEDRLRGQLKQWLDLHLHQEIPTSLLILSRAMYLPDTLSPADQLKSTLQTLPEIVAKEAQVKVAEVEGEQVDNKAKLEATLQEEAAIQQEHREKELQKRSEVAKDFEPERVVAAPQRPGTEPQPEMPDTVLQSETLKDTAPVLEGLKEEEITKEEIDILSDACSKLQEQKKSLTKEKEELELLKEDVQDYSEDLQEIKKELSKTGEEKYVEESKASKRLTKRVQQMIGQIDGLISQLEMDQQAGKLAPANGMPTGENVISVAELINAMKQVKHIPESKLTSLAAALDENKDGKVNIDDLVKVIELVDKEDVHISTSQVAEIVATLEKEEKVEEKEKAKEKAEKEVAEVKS
Sequence of UniProt P53671 (P53671 whole entry, looked up): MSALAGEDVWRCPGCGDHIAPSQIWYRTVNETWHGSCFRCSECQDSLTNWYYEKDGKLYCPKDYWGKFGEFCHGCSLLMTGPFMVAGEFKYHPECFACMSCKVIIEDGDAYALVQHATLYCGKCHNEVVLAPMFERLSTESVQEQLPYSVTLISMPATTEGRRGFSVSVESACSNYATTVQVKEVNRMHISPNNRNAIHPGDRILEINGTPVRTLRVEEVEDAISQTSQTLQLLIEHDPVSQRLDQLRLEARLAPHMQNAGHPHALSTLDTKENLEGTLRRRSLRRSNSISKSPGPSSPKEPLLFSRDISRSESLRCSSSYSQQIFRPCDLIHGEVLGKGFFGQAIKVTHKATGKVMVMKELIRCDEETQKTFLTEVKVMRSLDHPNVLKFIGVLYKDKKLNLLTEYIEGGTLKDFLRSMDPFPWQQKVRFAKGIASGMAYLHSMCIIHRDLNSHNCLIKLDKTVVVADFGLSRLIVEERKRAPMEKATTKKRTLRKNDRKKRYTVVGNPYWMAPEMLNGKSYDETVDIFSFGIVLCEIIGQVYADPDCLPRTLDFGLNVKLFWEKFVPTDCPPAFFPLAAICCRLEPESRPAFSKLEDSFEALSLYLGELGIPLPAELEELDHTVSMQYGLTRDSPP
Sequence of UniProt Q9NZL9 (Q9NZL9 whole entry, looked up): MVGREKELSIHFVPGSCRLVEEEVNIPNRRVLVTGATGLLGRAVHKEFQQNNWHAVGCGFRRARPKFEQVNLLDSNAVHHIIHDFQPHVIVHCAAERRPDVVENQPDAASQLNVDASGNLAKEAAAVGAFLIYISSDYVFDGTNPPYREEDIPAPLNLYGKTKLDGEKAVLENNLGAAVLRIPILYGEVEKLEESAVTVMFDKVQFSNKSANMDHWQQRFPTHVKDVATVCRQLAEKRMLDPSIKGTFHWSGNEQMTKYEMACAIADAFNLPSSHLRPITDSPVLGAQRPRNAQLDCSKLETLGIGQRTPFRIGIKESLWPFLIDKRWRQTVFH
Sequence of UniProt Q9H0B6 (Q9H0B6 whole entry, looked up): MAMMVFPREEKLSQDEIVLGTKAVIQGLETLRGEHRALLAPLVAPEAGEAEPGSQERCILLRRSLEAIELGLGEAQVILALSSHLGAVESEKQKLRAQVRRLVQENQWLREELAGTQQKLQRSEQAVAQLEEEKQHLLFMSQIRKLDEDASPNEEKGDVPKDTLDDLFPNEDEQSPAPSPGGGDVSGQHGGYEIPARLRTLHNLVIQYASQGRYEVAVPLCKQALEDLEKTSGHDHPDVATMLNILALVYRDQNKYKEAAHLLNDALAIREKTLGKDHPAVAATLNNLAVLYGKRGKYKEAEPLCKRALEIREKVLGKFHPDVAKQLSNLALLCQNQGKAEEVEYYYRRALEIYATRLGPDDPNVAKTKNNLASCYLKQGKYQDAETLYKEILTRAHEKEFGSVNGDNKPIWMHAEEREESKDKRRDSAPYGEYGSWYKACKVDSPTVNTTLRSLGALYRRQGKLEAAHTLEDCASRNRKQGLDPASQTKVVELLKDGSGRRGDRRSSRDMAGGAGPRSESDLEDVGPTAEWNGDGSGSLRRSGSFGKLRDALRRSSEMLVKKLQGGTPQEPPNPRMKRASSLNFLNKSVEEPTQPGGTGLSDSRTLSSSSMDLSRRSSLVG
Sequence of UniProt O14880 (O14880 whole entry, looked up): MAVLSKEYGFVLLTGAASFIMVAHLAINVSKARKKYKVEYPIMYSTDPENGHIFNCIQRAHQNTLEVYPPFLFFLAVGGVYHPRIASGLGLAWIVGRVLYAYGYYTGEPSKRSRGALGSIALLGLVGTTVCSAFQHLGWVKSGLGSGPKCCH
Sequence of UniProt Q9BQ69 (Q9BQ69 whole entry, looked up): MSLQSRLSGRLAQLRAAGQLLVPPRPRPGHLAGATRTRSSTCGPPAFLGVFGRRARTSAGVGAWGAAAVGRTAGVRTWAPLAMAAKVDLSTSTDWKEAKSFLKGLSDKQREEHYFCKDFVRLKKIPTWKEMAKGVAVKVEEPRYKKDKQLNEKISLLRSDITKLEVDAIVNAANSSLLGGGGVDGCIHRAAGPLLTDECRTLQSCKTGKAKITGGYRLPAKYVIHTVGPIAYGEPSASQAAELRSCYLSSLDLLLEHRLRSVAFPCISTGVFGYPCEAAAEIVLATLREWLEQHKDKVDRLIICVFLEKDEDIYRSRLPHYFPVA
Sequence of UniProt Q2VIQ3 (Q2VIQ3 whole entry, looked up): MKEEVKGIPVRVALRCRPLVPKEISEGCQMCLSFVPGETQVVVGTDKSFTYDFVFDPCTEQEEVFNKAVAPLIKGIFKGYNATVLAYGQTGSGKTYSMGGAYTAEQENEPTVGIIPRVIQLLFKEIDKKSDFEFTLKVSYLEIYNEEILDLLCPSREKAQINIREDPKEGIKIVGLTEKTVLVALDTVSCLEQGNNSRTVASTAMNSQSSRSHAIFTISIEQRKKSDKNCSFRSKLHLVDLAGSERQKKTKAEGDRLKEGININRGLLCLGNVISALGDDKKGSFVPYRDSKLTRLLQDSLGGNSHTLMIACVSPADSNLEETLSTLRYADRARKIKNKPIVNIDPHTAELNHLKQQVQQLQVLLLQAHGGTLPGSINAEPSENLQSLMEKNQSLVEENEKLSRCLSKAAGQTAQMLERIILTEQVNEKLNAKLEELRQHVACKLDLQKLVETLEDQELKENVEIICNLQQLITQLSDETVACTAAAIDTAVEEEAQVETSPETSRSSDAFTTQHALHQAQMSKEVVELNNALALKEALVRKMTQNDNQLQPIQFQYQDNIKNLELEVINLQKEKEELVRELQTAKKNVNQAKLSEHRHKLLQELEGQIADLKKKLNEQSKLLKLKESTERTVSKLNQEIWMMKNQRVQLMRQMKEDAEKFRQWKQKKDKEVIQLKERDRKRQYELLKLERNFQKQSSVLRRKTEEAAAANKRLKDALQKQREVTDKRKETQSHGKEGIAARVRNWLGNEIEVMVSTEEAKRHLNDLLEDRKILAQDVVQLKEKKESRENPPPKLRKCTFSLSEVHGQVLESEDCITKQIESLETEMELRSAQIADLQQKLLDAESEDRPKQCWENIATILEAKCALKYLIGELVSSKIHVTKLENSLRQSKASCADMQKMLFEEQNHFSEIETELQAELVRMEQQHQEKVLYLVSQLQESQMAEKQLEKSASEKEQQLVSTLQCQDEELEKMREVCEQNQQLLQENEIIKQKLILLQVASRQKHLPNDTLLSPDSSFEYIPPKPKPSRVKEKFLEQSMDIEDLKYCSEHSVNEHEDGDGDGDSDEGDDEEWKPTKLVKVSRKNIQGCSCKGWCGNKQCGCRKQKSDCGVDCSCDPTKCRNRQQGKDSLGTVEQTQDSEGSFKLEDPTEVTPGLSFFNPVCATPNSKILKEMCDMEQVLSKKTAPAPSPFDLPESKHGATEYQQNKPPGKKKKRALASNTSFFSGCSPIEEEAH
Sequence of UniProt P45983 (P45983 whole entry, looked up): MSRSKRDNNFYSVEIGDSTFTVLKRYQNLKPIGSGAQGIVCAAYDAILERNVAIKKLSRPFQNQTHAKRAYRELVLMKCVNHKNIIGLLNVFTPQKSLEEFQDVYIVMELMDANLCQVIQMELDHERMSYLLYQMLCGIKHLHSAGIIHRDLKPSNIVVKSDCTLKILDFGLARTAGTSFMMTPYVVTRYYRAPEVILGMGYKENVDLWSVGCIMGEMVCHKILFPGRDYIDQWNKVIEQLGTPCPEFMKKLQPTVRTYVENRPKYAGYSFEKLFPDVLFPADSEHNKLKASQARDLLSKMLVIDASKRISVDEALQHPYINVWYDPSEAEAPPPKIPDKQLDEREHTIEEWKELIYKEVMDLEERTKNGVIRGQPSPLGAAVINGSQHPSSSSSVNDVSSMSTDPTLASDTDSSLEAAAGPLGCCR
Sequence of UniProt Q1ED39 (Q1ED39 whole entry, looked up): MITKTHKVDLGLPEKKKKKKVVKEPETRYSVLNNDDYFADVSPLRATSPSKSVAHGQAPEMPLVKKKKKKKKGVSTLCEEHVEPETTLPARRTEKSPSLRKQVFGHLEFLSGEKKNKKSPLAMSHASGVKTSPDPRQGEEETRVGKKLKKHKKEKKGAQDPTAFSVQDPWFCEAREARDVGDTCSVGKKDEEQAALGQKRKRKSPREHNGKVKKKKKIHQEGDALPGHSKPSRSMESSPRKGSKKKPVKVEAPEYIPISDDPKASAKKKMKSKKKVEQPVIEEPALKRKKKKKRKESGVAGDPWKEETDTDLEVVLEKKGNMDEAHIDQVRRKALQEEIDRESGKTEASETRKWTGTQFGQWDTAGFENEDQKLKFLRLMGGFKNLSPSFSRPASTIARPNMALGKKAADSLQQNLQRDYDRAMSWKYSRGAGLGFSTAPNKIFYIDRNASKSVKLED

| Target | log2 fold change (alvocidib) | log2 fold change (Tubastatin A) | log2 fold change [1] | log2 fold change (defactinib) | log2 fold change [2] | log2 fold change (encorafenib) | log2 fold change [3] | log2 fold change (alisertib) | log2 fold change [4] | log2 fold change (gefitinib) | log2 fold change (lapatinib) | log2 fold change (pictilisib) | log2 fold change (crizotinib) | log2 fold change [5] | log2 fold change (duvelisib) | log2 fold change (gandotinib) | log2 fold change (tozasertib) | log2 fold change (doramapimod) | log2 fold change (bafetinib) | log2 fold change [6] |
| --- | --- | --- | --- | --- | --- | --- | --- | --- | --- | --- | --- | --- | --- | --- | --- | --- | --- | --- | --- | --- |
| LETM1 (UniProt O95202) | -0.046 | -0.033 | 0.018 | -0.007 | -0.027 | -0.001 | -0.018 | -0.022 | -0.166 | -0.04 | -0.001 | 0.004 | -0.043 | 0.015 | -0.018 | 0.03 | 0.005 | -0.01 | -0.049 | -0.085 |
| MAPK8 isoform 3 (UniProt P45983) | 0.01 | -0.111 | 0.541 (active) | -0.07 | -0.144 | 0.135 | 0 | -0.022 | 0.003 | -0.042 | -0.042 | 0.192 | -0.089 | -0.022 | -0.07 | 0.281 | -0.007 | -0.049 | -0.014 | -0.037 |
| KIF4B (UniProt Q2VIQ3) | -0.01 | -0.207 (active) | 0.024 | 0.008 | -0.039 | 0.034 | 0.146 | -0.018 | -0.006 | -0.018 | 0.03 | -0.001 | -0.02 | 0.029 | -0.023 | -0.051 | -0.033 | 0.015 | -0.04 | 0.035 |
| KNOP1 (UniProt Q1ED39) | -0.004 | 0.151 | 0.062 | 0.413 (active) | 0.337 | -0.023 | 0.022 | -0.065 | 0.097 | -0.03 | -0.046 | 0.03 | -0.068 | 0.004 | 0.022 | 0.027 | -0.085 | 0.1 | -0.06 | -0.011 |
| MBOAT2 (UniProt Q6ZWT7) | -0.024 | 0 | 0.079 | 0.002 | -0.025 | 0.156 | -0.073 | -0.003 | 0.034 | 0.064 | -0.067 | 0.061 | -0.005 | -0.175 | 0.009 | 0.319 (active) | 0.106 | -0.12 | -0.049 | 0.281 |
| KLC2 (UniProt Q9H0B6) | -0.034 | -0.072 | 0.004 | -0.048 | -0.006 | 0.01 | 0.043 | -0.038 | 0.001 | -0.098 | -0.012 | -0.057 | -0.047 | 0.025 | -0.031 | -0.145 | 0.012 | 0.065 | -0.043 | 0.074 |
| MCU (UniProt Q8NE86) | 0.011 | 0.045 | 0.026 | 0.037 | -0.067 | 0.016 | -0.035 | 0.01 | -0.063 | -0.091 | -0.145 | -0.041 | -0.125 | -0.03 | 0.037 | -0.311 (active) | -0.02 | 0.085 | -0.108 | 0.032 |
| LTN1 isoform 3 (UniProt O94822) | 0.016 | -0.259 | -0.014 | -0.009 | -0.063 | 0.034 | -0.072 | 0.017 | 0.035 | -0.021 | 0.086 | -0.017 | -0.046 | 0.027 | -0.029 | -0.18 | 0.003 | 0.009 | -0.071 | 0.007 |
| MAP4 (UniProt P27816) | -0.023 | 0.043 | 0.016 | -0.02 | 0.037 | -0.024 | -0.031 | -0.007 | 0.014 | -0.02 | -0.002 | 0.012 | 0.013 | -0.032 | -0.004 | 0.058 | -0.014 | -0.044 | 0.018 | -0.007 |
| LRWD1 (UniProt Q9UFC0) | 0.027 | -0.2 | -0.049 | 0.059 | -0.051 | 0.01 | 0.11 | -0.001 | 0.017 | -0.024 | -0.026 | -0.049 | -0.199 | -0.011 | 0 | -0.102 | -0.007 | 0.029 | -0.082 | 0.019 |
| MBD2 (UniProt Q9UBB5) | 0.026 | -0.06 | 0.001 | 0.022 | 0.083 | 0.013 | -0.061 | 0.031 | 0.024 | -0.016 | -0.009 | 0.017 | 0.006 | -0.035 | 0.02 | -0.004 | 0.029 | 0.045 | -0.006 | -0.032 |
| MGST3 (UniProt O14880) | 0.071 | 0.043 | 0.054 | 0 | 0.029 | -0.04 | 0.052 | 0.026 | -0.005 | -0.038 | 0.01 | -0.017 | 0.004 | 0.23 | -0.02 | -0.078 | -0.035 | -0.025 | -0.048 | -0.087 |
| LIMK2 isoform 3 (UniProt P53671) | -0.002 | 0.02 | 0.068 | -0.026 | 0.102 | 0.204 | -0.189 | 0.031 | 0.033 | -0.141 | 0.029 | 0.112 | -0.138 | 0.626 (active) | -0.035 | -0.144 | 0.01 | 0.109 | -0.108 | -0.037 |
| MACROD1 (UniProt Q9BQ69) | 0.12 | -0.104 | 0.012 | 0.039 | 0.015 | 0.029 | -0.074 | -0.037 | -0.001 | 0.033 | 0.011 | -0.013 | -0.066 | 0.084 | 0.04 | -0.017 | -0.03 | -0.012 | -0.102 | 0.052 |
| MAT2B (UniProt Q9NZL9) | -0.028 | 0.063 | -0.013 | 0.003 | -0.01 | -0.009 | -0.006 | 0.032 | 0.016 | -0.006 | 0.008 | -0.028 | 0.007 | 0.063 | -0.031 | -0.02 | 0.019 | -0.023 | -0.007 | 0.005 |
| MARK1 (UniProt Q9P0L2) | -0.053 | -0.087 | -0.27 | -0.267 | 0.072 | 0.075 | 0.226 | -0.007 | -0.134 | -0.004 | 0.037 | -0.065 | -0.175 | 0.026 | -0.002 | -0.192 | -0.084 | 0.155 | -0.034 | 0.05 |
